According to PubChem BioAssay AID540275 (National Center for Advancing Translational Sciences (NCATS), 2011):
About 620 (0.19%) of roughly 320,000 compounds were called active. About 6% were inconclusive and are not listed. The sample as a whole holds a higher share of actives than the screen did. Values without a mark were called inactive. Cut-off read from the data, not from the text of the source: active = activation above about 80%; inconclusive = between about 30% and that limit; inactive = weaker than that.

Molecular target: Transient receptor potential cation channel subfamily V member 1 (Homo sapiens) (UniProt Q8NER1)
Experiment: HTS Assay for Compounds that Act as Agonists of the Vanilloid Receptor 1; note: 0% is about no effect
Conditions: TRPV1-expressing cells, Fluo-8 calcium influx, agonist mode; at 8.33 µM; hits give high values
In short: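 TRPV1-expressing cells were cultured overnight at 35.5C and loaded with Fluo-8 calcium dye for 40 to 90 min at room temperature. After a 10 s baseline, compound was added and calcium influx was read kinetically for 3 min (ex 480/em 520 nm).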

Chain of Transient receptor potential cation channel subfamily V member 1 (Homo sapiens) (Q8NER1 whole entry, looked up): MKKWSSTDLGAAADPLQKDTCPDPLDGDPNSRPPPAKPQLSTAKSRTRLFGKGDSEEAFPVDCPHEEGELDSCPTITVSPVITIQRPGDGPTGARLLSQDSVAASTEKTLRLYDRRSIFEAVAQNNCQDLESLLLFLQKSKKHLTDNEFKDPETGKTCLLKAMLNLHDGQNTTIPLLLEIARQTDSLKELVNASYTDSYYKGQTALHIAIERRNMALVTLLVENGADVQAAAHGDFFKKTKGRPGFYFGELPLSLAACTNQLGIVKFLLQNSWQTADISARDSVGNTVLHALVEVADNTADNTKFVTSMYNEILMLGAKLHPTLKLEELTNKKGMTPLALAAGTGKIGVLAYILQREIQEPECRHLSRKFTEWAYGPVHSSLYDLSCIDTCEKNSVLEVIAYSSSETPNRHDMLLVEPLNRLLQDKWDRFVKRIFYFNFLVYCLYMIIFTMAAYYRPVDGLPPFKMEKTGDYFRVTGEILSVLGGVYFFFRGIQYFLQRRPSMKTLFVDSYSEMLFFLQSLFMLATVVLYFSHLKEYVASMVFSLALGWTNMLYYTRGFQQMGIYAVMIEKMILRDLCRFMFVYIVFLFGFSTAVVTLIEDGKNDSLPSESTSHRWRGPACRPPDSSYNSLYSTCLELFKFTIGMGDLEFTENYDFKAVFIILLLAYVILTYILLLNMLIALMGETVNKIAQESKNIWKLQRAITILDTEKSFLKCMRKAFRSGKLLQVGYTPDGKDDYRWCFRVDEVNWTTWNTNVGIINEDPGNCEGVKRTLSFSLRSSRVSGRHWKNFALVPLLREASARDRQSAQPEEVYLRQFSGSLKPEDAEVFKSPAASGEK

| SMILES | activation |
| --- | --- |
| CN(c1ccccc1)S(=O)(=O)c1cccc(NC(=O)Cc2ccc(Cl)cc2)c1 | 6.78% |
| COc1ccc(C(=O)N2CCN(c3ncccn3)CC2)cc1S(=O)(=O)N1CCOCC1 | 4.11% |
| Cc1ccc(CN2CC(C(=O)N3CCN(S(=O)(=O)c4ccccc4)CC3)CC2=O)cc1 (stereo not given) | 0.927% |
| O=S(=O)(Nc1ccc2nc(N3CCOCC3)sc2c1)c1ccccc1 | -3.63% |
| CC(C)c1ccc(NC(=S)NC2CC3C=CC2C3)cc1 (stereo not given) | 88.8% (active) |
| O=C(NC1Cc2ccccc2C1)c1cc(COc2cccc(C(F)(F)F)c2)on1 | 3.63% |
| COc1ccc(CSc2nc(N3CCOCC3)c3c(c2C#N)CC(C)(C)OC3)cc1 | 80.5% (active) |
| Cc1cccc(C)c1NC(=O)COC(=O)c1c(C)nn(-c2ccccc2)c1C | 0.597% |
| COc1ccc(CCC(=O)N2CCN(S(=O)(=O)c3ccc(OC)cc3)CC2)cc1 | 16.4% |
| O=C(C1CC(=O)N(C2CCCC2)C1)N1CCN(c2cccc(C(F)(F)F)c2)CC1 (stereo not given) | 9.27% |
| CC(C)n1ncc2c(C(=O)NCc3ccccc3CN(C)C)cc(C3CC3)nc21 | 1.42% |
| COc1cccc2cc(C(C)N(CCCN3CCOCC3)C(=O)Nc3ccc(Cl)cc3)oc12 (stereo not given) | 85.6% (active) |
| C/C(=N\NC(=S)Nc1ccc(C)cc1)c1cc2ccccc2o1 | 4.04% |
| O=C(Nc1cccc2cccnc12)C(F)(F)F | -6.93% |
| CC(=O)Nc1ccc(S(=O)(=O)NC(C)C(=O)OCCOc2ccc(F)cc2)cc1 (stereo not given) | 3.17% |
| CN1CCN(c2ccc(NC(=O)c3cc(Cl)c4c(c3)OCCO4)cc2)CC1 | -4.8% |
| O=C(NCC1CCCO1)c1cc2c(s1)CCCC2 (stereo not given) | 17.2% |
| CCN(CC)S(=O)(=O)c1ccc(OC)c(NC(=O)CCc2c(C)noc2C)c1 | -1.51% |
| CN(CC(=O)NC1CCN(Cc2ccccc2)CC1)S(=O)(=O)c1ccc(Cl)s1 | 7.2% |
| COc1cc2ccccc2cc1C(=O)N1CCOCC1 | -0.849% |
| O=C(/C=C/c1ccc(Cl)c([N+](=O)[O-])c1)c1ccc(O)cc1 | 83.8% (active) |
| CC(C)c1nc(N2CCOCC2)c(C#N)c2c1COC(C)(C)C2 | 13.5% |
| Cc1nc(SCC(=O)NC2CCCCC2C)c(C#N)c(C)c1C (stereo not given) | 11% |
| CC(C)N(C(=O)CN1CCN(S(=O)(=O)c2ccc(Br)s2)CC1)C(C)C | 17.4% |
| Cc1cccc(N2C(=O)c3ccc(C(=O)Nc4cccc(C(=O)O)c4)cc3C2=O)c1 | -0.654% |
